Records with an inconclusive call do not appear. The source made the active and inactive calls. Calls come from the whole dose curve; as a rule, active = well fitted cell-killing curve with a large enough effect; inconclusive = small, poorly fitted or top-dose-only effect, or effect the other way; inactive = no such curve, though single readings can be large or run the other way.
Potency is the fitted concentration of half-maximal effect.

This experiment is described as follows: Quantitative High-Throughput drug screen in 47 multiple myeloma cell lines against the NCATS MIPE library collection: MMM1_PLB cell viability assay (AID 1918976). Note: nearly all actives have a fitted effect of over 35% in size. The conditions noted are these: MMM1 myeloma cells viability, CellTiter-Glo, 48 h; series mostly up to 45.8 µM. From the text:
PI: Beverly A. Mock Ph.D.
Laboratory of Cancer Biology and Genetics,
Center for Cancer Research, National Cancer Institute,
National Institute of Health, Bethesda, Maryland
Drug resistance and disease progression are common in multiple myeloma (MM) patients, underscoring the need for new therapeutic combinations. […] We hypothesized that effective combinations would reduce MYC expression and enhance p16 activity. […] These preclinical data identify potentially useful drug combinations for evaluation in drug-resistant MM and reveal potential mechanisms of combined drug sensitivity.
Described herein is the primary MIPE qHTS used to cherrypick compounds. Validated compounds were then further tested for potential synergistic activiy.
[1] Peat TJ, Gaikwad SM, Dubois W, Gyabaah-Kessie N, Zhang S, Gorjifard S, Phyo Z, Andres M, Hughitt VK, Simpson RM, Miller MA, Girvin AT, Taylor A, Williams D, D'Antonio N, Zhang Y, Rajagopalan A, Flietner E, Wilson K, Zhang X, Shinn P, Klumpp-Thomas C, McKnight C, Itkin Z, Chen L, Kazandijian D, Zhang J, Michalowski AM, Simmons JK, Keats J, Thomas CJ, Mock BA. Drug combinations identified by high-throughput screening promote cell cycle transition and upregulate Smad pathways in myeloma. Cancer Lett. 2023 Aug 1;568:216284. doi: 10.1016/j.canlet.2023.216284. Epub 2023 Jun 24. PMID: 37356470; PMCID: PMC10408729.
SEQUENCE No. (e.g., 1, 2, 3, etc.); […] (e.g., Cells, Incubation, Reagent, etc.); VALUE and DESCRIPTION.
1; Cells; 5 uL; white, solid bottom 1536-well Greiner assay plate.
2; Compounds; 23 nL; Kalypsis pin tool (Wako USA) equipped with a 1536-well pin head to transfer to the assay plates.
3; Incubation; 48 hours; 37C incubation.
4; Reagent;5uL; CellTiter Glo (Promega).
5; Detector; 425V; Luminescence; Viewlux PerkinElmer.
NOTES (numbers refer to Sequence numbers above)
1. The cell-based screening methods employed in this study were like those previously published. Briefly, the corresponding myeloma cell lines were screened in 1,536-well plates with 500 cells, 5-uL per well for inhibition of cell viability (assessed by measuring ATP levels with CellTiterGlo).
2. NCATS MIPE 4.0 library of approved and investigational drugs were added using the Kalypsis pin tool. Wells treated with DMSO only for 100% viability and media only for 0% viability were used as controls.
3. The assay plates were covered and incubated for 48 hours in a 37C, 5% CO2 incubator with controlled humidity.
4. After 48 hours, CellTilter-GloTM luminescent substrate mix (Promega) reagent was added to the assay plate and plates we incubated for 5 min at room temperature.
5. Signal was measured as median relative luminescence units on a ViewLux (PerkinElmer) multiplate reader.
[1] Heske CM, Davis MI, Baumgart JT, Wilson K, Gormally MV, Chen L, Zhang X, Ceribelli M, Duveau DY, Guha R, Ferrer M, Arnaldez FI, Ji J, Tran HL, Zhang Y, Mendoza A, Helman LJ, Thomas CJ. Matrix Screen Identifies Synergistic Combination of PARP Inhibitors and Nicotinamide Phosphoribosyltransferase (NAMPT) Inhibitors in Ewing Sarcoma. Clin Cancer Res. 2017 Dec 1;23(23):7301-7311. doi: 10.1158/1078-0432.CCR-17-1121. Epub 2017 Sep 12. PMID: 28899971; PMCID: PMC6636827.
A general note: ATP-based viability assays read luminescence as a measure of living cells.
For the compound `O=c1[nH]c2ccccc2n1C1CCN(Cc2ccc(-c3[nH]c4cc5ncnc5cc4nc3-c3ccccc3)cc2)CC1`, the Potency is 14.8 µM (active). To `O=[N+]([O-])c1ncc[nH]1` belongs 3.32 µM (active); to `CC[C@H]1C=CC=CC[C@@H](C)[C@H](O)[C@@](C)(O)C(=O)[C@@H](C)[C@H](O)[C@@H](C)C(=O)[C@@H](C)[C@H](O)[C@@H](C)C=CC(=O)O[C@@H]2[C@@H](C)[C@H](CC1)O[C@]1(CC[C@H](C)[C@H](C[C@@H](C)O)O1)[C@H]2C`, 0.0059 µM (active); to `CCNC(=O)CC1N=C(c2ccc(Cl)cc2)c2cc(OC)ccc2-n2c(C)nnc21` (stereo not given), 16.6 µM (active).

As to `Cc1c(C(=O)c2cccc3ccccc23)c2cccc3c2n1[C@H](CN1CCOCC1)CO3`, the Potency was 23.5 µM (active).

`CC[C@@]1(O)C(=O)OCc2c1cc1n(c2=O)Cc2cc3ccccc3nc2-1`: the Potency was 0.935 µM (active). As for `CC(C)N[C@@H]1CCn2c(=O)[nH]c3cccc(c32)[C@@H]1O`, the figure is 18.7 µM (active).

Take `CCCN1CCO[C@@H]2c3cc(O)ccc3OC[C@@H]21`: the Potency was 16.6 µM (active).

With `COc1cc([C@@H]2c3cc4c(cc3[C@@H](O)C3COC(=O)C32)OCO4)cc(OC)c1O` (stereo not given in full), the Potency is 0.0935 µM (active).

Regarding `CC(=O)N(C)c1cccc(-c2ccnc3c(C(=O)c4cccs4)cnn23)c1`, the Potency is 2.96 µM (active). Consider `CO[C@H]1CCC(O[C@H]2C[C@H]([C@]3(C)CC[C@]4(C[C@H](O)[C@@H](C)[C@@H]([C@@H](C)C=C(C)C(=O)[C@H](C)C[C@H](C)C(=O)O)O4)O3)O[C@]3(O[C@@H]([C@H]4O[C@@](O)(CO)[C@H](C)C[C@H]4C)C[C@H]3C)[C@H]2C)O[C@H]1C` (stereo not given in full), for which the Potency is 1.66 µM (active).

In the case of `C[C@]12CC[C@H]3[C@@H](CCC4=CC(=O)CC[C@@]43C)[C@H]1CC[C@H]2OC(=O)CCC1CCCC1`, the Potency is 23.5 µM (active).

Regarding `COc1cc2cc(c1Cl)N(C)C(=O)C[C@H](OC(=O)C(C)C)[C@]1(C)O[C@H]1[C@H](C)[C@@H]1C[C@@](O)(NC(=O)O1)[C@H](OC)C=CC=C(C)C2`, the Potency result was “inactive”. For `O=S(=O)(CC1CS1)c1ccc(Oc2ccccc2)cc1` (stereo not given), the Potency was 16.6 µM (active). For `COCC1(CO)C(=O)C2CCN1CC2` (stereo not given), the Potency is 5.26 µM (active). As to `C=CCON=C(C[C@H]1O[C@@H]2O[C@]3(C)CC[C@@H]4[C@H](C)CC[C@@H]([C@H]1C)[C@@]24OO3)[C@H]1O[C@@H]2O[C@]3(C)CC[C@H]4[C@H](C)CC[C@@H]([C@@H]1C)[C@@]24OO3`, the Potency was 0.187 µM (active). As for `CN1[C@H]2CC(O)C[C@H]1[C@H]1O[C@H]12` (stereo not given in full), the figure is 20.9 µM (active); as for `COc1ccc2c(c[n+](C)c3c4cc5c(cc4ccc23)OCO5)c1OC`, 6.62 µM (active); as for `Cc1[nH]nc2ccc(-c3cncc(OC[C@@H](N)Cc4c[nH]c5ccccc45)c3)cc12`, 1.18 µM (active). As for `Cc1c(C(=O)Nc2cccc(C(F)(F)F)c2)cc(-c2ccccc2)n1CCCN1CCOCC1`, the Potency was 20.9 µM (active). `O=C(NCC1CCOCC1)c1cnc(Nc2ccc(Cl)cc2Cl)nc1C(F)(F)F`: the Potency was 20.9 µM (active).

As for `C[C@]12Cc3cn[nH]c3C[C@@H]1CC[C@@H]1[C@H]2CC[C@@]2(C)[C@H]1CC[C@]2(C)O`, the Potency was 23.5 µM (active).

`C[C@]12CC[C@H](O)CC1=CC[C@H]1[C@H]3CCC(=O)[C@@]3(C)CC[C@@H]12`: the Potency was 4.69 µM (active). As for `C[C@@H]1O[C@@H](O[C@@H]2C=C3CC[C@@H]4[C@@H](CC[C@]5(C)[C@H](c6ccc(=O)oc6)CC[C@@]45O)[C@@]3(C)CC2)[C@H](O)[C@H](O)[C@H]1O`, the figure is 0.0264 µM (active); as for `c1ccc(CCCN2CCN(CCOC(c3ccccc3)c3ccccc3)CC2)cc1`, 18.7 µM (active).

For the compound `Cc1ccccc1-n1c(Cn2ncc3c(N)ncnc32)nc2cccc(C)c2c1=O`, the Potency result was “inactive”. As for `N#C[C@H](O[C@@H]1O[C@H](CO[C@@H]2O[C@H](CO)[C@H](O)[C@H](O)[C@H]2O)[C@H](O)[C@H](O)[C@H]1O)c1ccccc1`, the Potency was 23.5 µM (active). Consider `CC[C@@H]1[C@@H](C)O[C@@](O)([C@@H](C)[C@H](O)[C@H](C)[C@H]2OC(=O)C=CC=C[C@@H](C)[C@@H]([C@@H](C)[C@@H](O)[C@H](C)[C@@]3(O)C[C@H](O[C@H]4C[C@H](O)[C@H](O)[C@H](C)O4)[C@H](CC)[C@@H](C)O3)OC(=O)C=CC=C[C@@H]2C)C[C@H]1O[C@H]1C[C@H](O)[C@H](O)[C@H](C)O1`, for which the Potency is 0.743 µM (active). Take `CC(C)[C@]12O[C@@H]1[C@@H]1O[C@]13[C@]1(O[C@H]1C[C@@H]1C4=C(CC[C@@]13C)C(=O)OC4)[C@H]2O`: the Potency entry is “inactive”. As to `C=C1C[C@H]2[C@H]3CCC(=O)[C@@]3(C)CC[C@@H]2[C@@]2(C)C=CC(=O)C=C12`, the Potency is 6.62 µM (active).

As to `CN(C)NC(=O)CCC(=O)O`, the Potency result was “inactive”. For the compound `CN[C@@H]1Cc2cccc3[nH]c(=O)n(c23)C1`, the Potency was 5.26 µM (active).

On to `N=c1c2c(-c3ccccc3)c(-c3ccccc3)n(Cc3ccccc3)c2ncn1C1CCC(O)CC1` (stereo not given), for which the Potency is 18.7 µM (active).

`CC(C)(O)C=CC(=O)[C@](C)(O)[C@H]1[C@H](O)C[C@]2(C)[C@@H]3CC=C4[C@@H](C=C(O)C(=O)C4(C)C)[C@]3(C)C(=O)C[C@@]12C`: the Potency was 1.32 µM (active). Take `Cc1ccccc1-n1c(Cn2cnc3c(N)ncnc32)nc2cccc(C)c2c1=O`: the Potency is 0.166 µM (active).

With `COC1=CC(C)=C[C@@H](C)[C@@H](O)[C@@H](C)CC(C)=CC=C[C@H](OC)[C@H]([C@@H](C)[C@@H](O)[C@H](C)[C@@]2(O)C[C@@H](O)[C@H](C)[C@@H](C(C)C)O2)OC1=O`, the Potency was 10.5 µM (active). For `C[C@]12CCC(=O)C(O)=C1CC[C@@H]1[C@H]3CCC(=O)[C@@]3(C)CC[C@@H]12`, the Potency is 2.35 µM (active). Consider `CC(=Cc1csc(C)n1)[C@@H]1C[C@H]2O[C@]2(C)CCC[C@H](C)[C@@H](O)[C@@H](C)C(=O)C(C)(C)[C@@H](O)CC(=O)O1`, for which the Potency entry was “inactive”.

Regarding `COC[C@H]1OC(=O)c2coc3c2[C@@]1(C)C1=C(C3=O)[C@@H]2CC[C@H](O)[C@@]2(C)C[C@@H]1OC(C)=O`, the Potency is 1.05 µM (active). To `CCOC(=O)c1cncn1[C@H](C)c1ccccc1` belongs 7.43 µM (active).

Source of the values: PubChem BioAssay (NCATS).
